From PubChem BioAssay AID1850 (Southern Research Specialized Biocontainment Screening …, 2009) come the findings set out here.

Structures are written as SMILES. The whole screen tested about 310,000 compounds, of which about 1,000 (0.32%) were called active. The list is a sample of the results. Results with a measured potency or affinity are listed apart. Values without a mark were called inactive. The rule behind the calls is not given here.

The nature of the assay: PhoP regulon inhibitors, Salmonella typhi PhoP promoter GFP reporter, confirmatory (AID 1850).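 Note: 0% = induced wells with vehicle and 100% = uninduced wells.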 As to conditions: fluorescence, 4 h, at 50 µM, hits give high values.
With `CCCc1nc(Cl)c(C#N)c2c1CCCC2`, the inhibition is -3.33%.
For `CCOC(=O)Cc1cn2c(=O)cc(CSCC(=O)Nc3ccc(C)c(C)c3)nc2s1`, the inhibition is -2.4%.
Take `COc1cc2[nH]c3c(c2cc1OC)CCN1CCCC[C@@H]31`: the inhibition is 5.9%.
For `O=S(=O)(c1ccc(F)cc1)c1nc(-c2ccco2)oc1Nc1ccc(F)cc1` the value was -12.3%.
For `C=CCn1c(SCC(=O)NC2CCS(=O)(=O)C2)nnc1-c1ccc(Cl)cc1` (configuration not stated) the value was -6.21%.
With `O=C(CSc1nnc(C2COc3ccccc3O2)o1)Nc1ccc(F)cc1Cl` (configuration not stated), the inhibition is -3.78%.
Turning to `O=C(Nc1nnc(C2=COCCO2)o1)c1ccc(F)cc1`, the inhibition was 1.96%.
For the compound `CCOC(=O)C1=C(COC(=O)C2(C)CC2(Cl)Cl)NC(=O)NC1c1ccc(OC)cc1` (configuration not stated), the inhibition is 6.71%.
With `COc1ccccc1CNCC(=O)Nc1cc(S(=O)(=O)N2CCCCCC2)ccc1Cl`, the inhibition was -6.34%.
On to `CCN(c1ccc(C(O)(C(=O)OC)C(F)(F)F)cc1)S(=O)(=O)c1ccccc1` (configuration not stated), for which the inhibition was -2.75%.
As to `CN(C)CCNC(=O)COc1ccc(Cl)cc1Cl`, the inhibition is 1.91%.
For the compound `COc1ccc(Cl)cc1C(=O)NCCN(C)C`, the inhibition was -0.53%.
As for `CCCSc1nc(N)cc(=O)[nH]1`, the inhibition is 5.93%.
As to `Cc1ccc2c(c1)c1c3n2CCCNC3CCC1` (configuration not stated), the inhibition is 5.15%.
For the compound `Cc1ccc2c(c1)c1c3n2CCN=C3CCC1`, the inhibition is 0.52%.
Take `Oc1ccc2c(c1)c1c3n2CCNC3CCC1` (configuration not stated): the inhibition is -4.83%.
Regarding `Cc1ccc2c(c1)c1c3n2CCN(C(=O)CN2CCN(C)CC2)C3CCC1` (configuration not stated), the inhibition was 4.43%.
For `c1ccc(-c2ccc3c(c2)c2c4n3CCN=C4CCC2)cc1` the value was 6.31%; for `Cc1ccc2c(c1)c1c3n2CCN(C(=O)CCl)C3CCC1` (configuration not stated), 7.2%.
Turning to `CCOP(=O)(c1ccccc1)C1(O)CCCCC1` (configuration not stated), the inhibition was 14.1%.
As to `Cc1ccc(S(=O)(=O)N2C(=O)CCC2C(=O)O/N=C(\N)c2ccccc2)cc1` (configuration not stated), the inhibition was -13.3%.
For `O=C(CN(C(=O)c1csnn1)c1ccccc1Cl)NC1CCCC1`, the inhibition was 13.4%.
As for `O=C(O)c1cccc([N+](=O)[O-])c1C(=O)Nc1nc2ccccc2s1`, the inhibition was 4.78%.
Regarding `CCn1c(CN2c3ccccc3Sc3ccccc32)n[nH]c1=S`, the inhibition is 4.44%.
For `O=C(c1cccc(Cl)c1)N1CCCc2ccccc21` the value was 4.51%; for `Cc1ccc(S(=O)(=O)N2CCN(c3cnn(C)c(=O)c3Cl)CC2)cc1`, -6.96%.
With `CCCCn1c(N)c(N(CCC(C)C)C(=O)CCN2C(=O)C3CC=CCC3C2=O)c(=O)[nH]c1=O` (configuration not stated) the figure was 0.9%.
